# Unmarked numbers belong to inactive results. Activity calls are given as the source filed them. Cut-off read from the data, not from the text of the source, unless noted: active = inhibition above about 36%; inactive = the rest.
# Legend:
# [1] = test system: transactivating tegument protein VP16 (Human herpesvirus 1); assay: compounds suppressing VP16-driven luciferase signal – cell-based, luminescence, single concentration, counter-screen for SRC2 inhibitor project (AID 652007); details: cell-based VP16 transactivation luciferase reporter, at 8.9 µM, active compounds read high
# [2] = molecular target: Nuclear receptor coactivator 2 (Homo sapiens) (UniProt Q15596); assay: inhibition of GAL4-SRC2 driven luciferase expression – cell-based, luminescence, HEK293, triplicate, confirmation (AID 652008;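 active = mean inhibition above 46.5%, the solvent-only control mean plus 3 SD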;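 note: 0% = DMSO-treated cells and 100% = Gossypol at 36 µM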); details: HEK293 GAL4-SRC2 luciferase reporter, at 8.9 µM, active compounds read high
# Sequence of Nuclear receptor coactivator 2 (Homo sapiens) (Q15596 whole entry, looked up, the tested form may be a part): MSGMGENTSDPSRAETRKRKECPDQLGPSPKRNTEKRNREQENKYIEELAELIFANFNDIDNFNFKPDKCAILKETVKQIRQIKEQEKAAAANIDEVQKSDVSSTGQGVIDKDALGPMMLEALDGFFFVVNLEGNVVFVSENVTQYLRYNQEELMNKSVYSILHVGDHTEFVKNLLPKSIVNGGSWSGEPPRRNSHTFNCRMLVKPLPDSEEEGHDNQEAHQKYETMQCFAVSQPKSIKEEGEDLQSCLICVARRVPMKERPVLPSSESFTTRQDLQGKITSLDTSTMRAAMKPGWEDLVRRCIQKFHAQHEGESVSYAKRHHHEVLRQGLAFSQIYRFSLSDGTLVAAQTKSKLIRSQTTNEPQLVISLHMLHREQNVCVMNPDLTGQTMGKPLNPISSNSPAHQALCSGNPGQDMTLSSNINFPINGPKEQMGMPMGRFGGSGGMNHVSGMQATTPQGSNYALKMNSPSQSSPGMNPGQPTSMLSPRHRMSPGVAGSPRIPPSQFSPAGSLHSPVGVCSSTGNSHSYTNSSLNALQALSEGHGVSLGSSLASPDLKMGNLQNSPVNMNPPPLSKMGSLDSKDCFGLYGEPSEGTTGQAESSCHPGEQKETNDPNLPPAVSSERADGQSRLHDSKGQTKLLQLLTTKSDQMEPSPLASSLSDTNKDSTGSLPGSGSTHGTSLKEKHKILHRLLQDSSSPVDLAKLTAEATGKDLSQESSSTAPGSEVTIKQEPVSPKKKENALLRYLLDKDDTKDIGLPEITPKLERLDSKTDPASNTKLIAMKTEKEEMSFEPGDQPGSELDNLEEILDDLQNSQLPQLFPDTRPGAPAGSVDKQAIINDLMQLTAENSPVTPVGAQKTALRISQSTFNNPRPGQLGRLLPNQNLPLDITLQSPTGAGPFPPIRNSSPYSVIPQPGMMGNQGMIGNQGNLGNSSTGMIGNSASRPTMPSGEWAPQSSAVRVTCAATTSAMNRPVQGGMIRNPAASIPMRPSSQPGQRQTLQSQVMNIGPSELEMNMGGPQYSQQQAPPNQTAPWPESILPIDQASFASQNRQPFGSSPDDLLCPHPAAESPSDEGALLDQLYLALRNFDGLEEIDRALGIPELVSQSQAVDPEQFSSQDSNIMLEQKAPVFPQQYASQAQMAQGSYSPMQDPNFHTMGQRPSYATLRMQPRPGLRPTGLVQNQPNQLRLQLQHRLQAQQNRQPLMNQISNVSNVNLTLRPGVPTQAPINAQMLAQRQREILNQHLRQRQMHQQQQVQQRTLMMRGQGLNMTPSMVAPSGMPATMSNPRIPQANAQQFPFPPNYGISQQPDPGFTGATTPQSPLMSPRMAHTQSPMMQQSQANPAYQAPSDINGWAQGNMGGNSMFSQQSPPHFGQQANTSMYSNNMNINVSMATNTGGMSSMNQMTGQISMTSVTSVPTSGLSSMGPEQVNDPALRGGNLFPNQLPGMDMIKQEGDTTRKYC
Compound,inhibition [1],inhibition [2]
COc1ccc(NC(=O)CSc2nnnn2C2CCCCC2)c(OC)c1,1.44%,14.6%
C=C(C(=O)c1ccccc1)C(C)CC(=O)c1ccccc1 (stereo unspecified),11.5%,26.8%
CC(C)=C1C2CCC1C1C(=O)N(c3nccs3)C(=O)C21 (stereo unspecified),12.1%,6.16%
Nn1cnnc1SCC(=O)N1CCc2ccccc2C1,3.54%,-22.3%
O=C1/C(=C/c2ccncc2)CCC/C1=C\c1ccncc1,89.1% (active),98.1% (active)
CCc1ccc(CCNC(=O)OCCCN2CCC3(CCC(c4ccccc4)CC3)C2=O)cc1 (stereo unspecified),5.9%,33.8%
Cc1ccc(O)c(NC(=O)c2cc([N+](=O)[O-])ccc2Cl)c1,8.71%,44.2%
Cc1ccc(-c2noc(CCC(=O)NCCN3CCN(Cc4ccccc4)CC3)n2)cc1,12.2%,41.6%
Cc1ccc(NC(=O)C2CCN(C(=O)c3ccccc3C)CC2)nc1,-5.97%,-11.5%
CN(Cc1ccc(Cl)cc1)C(=O)CCl,29.1%,25.3%
CCc1ccc(/C=C2\SC(=S)N(CCC(=O)Nc3cc(C)on3)C2=O)cc1,-41%,16.6%
Cc1cccc(N(Cc2cc(=O)[nH]c3ccccc23)C(=O)CCl)c1,42.4% (active),83% (active)
CCn1cc(S(=O)(=O)Nc2ccc3c(c2)OCCO3)cn1,-3.8%,48.4% (active)
Cc1nn(C)c(Cl)c1NC(=O)OCc1ccc(Cl)cc1Cl,10.8%,16.2%
O=C(CN1CCN(CC(=O)Nc2ccccc2Cc2ccccc2)CC1)Nc1ccccc1Cl,11.3%,4.85%
Cc1sc(NC(=O)CSc2nnnn2C(C)C)c(C#N)c1C,2.68%,-4.47%
O=C(NC(=S)Nc1cccc2cc(O)ccc12)c1ccccc1Br,2.57%,-14.4%

Compound,inhibition [1],inhibition [2]
Cc1sc2ncnc(N3CCC(C(=O)Nc4ccc(S(N)(=O)=O)cc4)CC3)c2c1C,-3.11%,30.8%
C[C@@H]1CN([C@H](C)CO)C(=O)c2cc(NC(=O)Nc3ccc(C(F)(F)F)cc3)ccc2O[C@H]1CN(C)S(=O)(=O)c1ccccc1,18.9%,32.9%
O=[N+]([O-])c1cccc2cnccc12,-10.2%,3.57%
CCc1ccc(-c2nc(CS(=O)CC(=O)NCc3ccccc3)c(C)o2)cc1 (stereo unspecified),-8.7%,51.9% (active)
O=C(N/N=C/c1ccc(O)cc1)c1[nH]c2ccc(Br)cc2c1-c1ccccc1,-15.2%,-7.94%
CCN1CCCc2cc(CN(CCN3CCOCC3)C(=S)Nc3ccccc3OC)ccc21,-14.1%,-10.6%
C=CCc1c(C)nc(SC(C)C)[nH]c1=O,0.2%,-25.4%
Cc1nc2ccccc2c2c1CC(C(C)(Cl)Br)O2 (stereo unspecified),5.15%,29.1%
COc1ccc(OCCNC(=O)c2ccc3nc(C)c(N(C)C(=O)CCc4ccccc4)n3c2)cc1,-12.5%,2.8%
CC(C(=O)NC(C)(C)C)N(C(=O)CS(=O)CC(=O)Nc1ccc(F)cc1)c1ccccc1F (stereo unspecified),2.18%,-14.3%
Cn1c(=O)c(=O)n(C)c2cc(S(=O)(=O)Nc3ccc4c(c3)OCCO4)ccc21,-4.82%,47.5% (active)
COc1ccc(NC(=O)C2(C)Cc3c(-c4cccc(NC(C)=O)c4)ccnc3O2)cc1 (stereo unspecified),-10.6%,1.6%
C[C@@H]1C[C@H]2O[C@@H]2/C=C\C=C\C(=O)Cc2cc(O)cc(O)c2C(=O)O1,34.7%,15.2%
Cc1cc(C2=NNC(=NC3CC3)SC2)c(C)n1Cc1ccco1,78.6% (active),93.6% (active)
COc1ccccc1/C=C/C(=O)c1cc(Br)ccc1OC(=O)c1ccco1,-1.7%,-2.06%
CCN(CC)c1ccc(/C=C/c2cc(-c3ccccc3)c3ccccc3n2)cc1,-11.2%,-13.1%
